This excerpt belongs to a sample that is enriched for hits.
Tg IFNy HTS – T. gondii growth inhibition under IFN-gamma; Toxoplasma gondii growth in IFN-gamma-treated host cells; stronger effect = lower value; AID 1259416; activity change, negative = inhibition, % (test concentration not listed); 3.8% of 69,000 active; in the data active = activity change below about -70%, passing the limit was not always enough;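 also: host cells are HeLa cells infected with Toxoplasma gondii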
Numbers stand for hits; n = inactive; ! = a repeat was not active.

SMILES | Tg IFNy HTS
CC(=O)O[C@H]1C[C@@H](OC(C)=O)C(C)(C)C2C[C@@H](OC(C)=O)[C@]3(C)C(CC[C@@]4(C)[C@H](c5ccoc5)C(=O)[C@H]5O[C@]543)[C@]21C (some centres undefined) | n
COc1ccc(N2C(=O)NC(=O)C3(Cc4cccc(F)c4N4CCC(c5ccccc5)CC43)C2=O)cc1 (centres undefined) | -99
O=C(NCc1ccco1)c1c(O)c2cccnc2n(Cc2ccccc2)c1=O | -99
Cc1nccc(CN2CC3CCCN3C[C@H]2C)n1 (some centres undefined) | n
COc1cc2c3cc1Oc1cc(ccc1O)C[C@@H]1c4c(cc(OC)c(O)c4Oc4ccc(cc4)C[C@H]3N(C)CC2)CCN1C | -94
Cn1ccnc1C(=O)N[C@H]1CN[C@@H]2CCCO[C@@H]12 | n
O=C(c1cccnc1)C1CCCN(Cc2cc3ccccc3[nH]c2=O)C1 (centres undefined) | n
c1cncc(C2CCCN2)c1 (centres undefined) | n
O=C(NCCc1cnc2ccccn12)C1CC2(CCNCC2)CN1 (centres undefined) | n
COc1ccc2c(c1)C1(CCN(C(=O)c3scnc3C)CC1)CC2CC(=O)O (centres undefined) | n
CNc1ccccc1C(=O)O | n
O=C([C@H]1CCC[C@]12CCN(Cc1ccccn1)C2)N1CCOCC1 | n
O=C(COc1cccnc1)N1CCCC2(CCNC2)C1 (centres undefined) | n
CN1CC[C@H]2OCC[C@]2(C(=O)NCCc2ccccn2)C1 | n
NS(=O)(=O)c1ccc(CCNC(=O)c2cc3cccnc3n(Cc3ccc(F)cc3)c2=O)cc1 | -88
CN1C(=O)COc2c(C(=O)NC3CN4CCC3CC4)cc(Cl)cc21 (centres undefined) | n
CNC(=O)CN1CC[C@@H]2CN(CC3CC3)C[C@@H]2C1 | n
Cc1ccc(N2CCC3(CC2)C(=O)N(CCO)CCN3C)nn1 | n
O=c1ccc2cc(O[C@@H]3O[C@H](CO)[C@@H](O)[C@H](O)[C@@H]3O)c(O)cc2o1 | n
Cc1ccc(=O)n(CC2(O)CC3CCCC(C2)N3Cc2cccc(F)c2F)n1 (centres undefined) | n
Cc1nnc(N2CCCC3(CNCCO3)C2)o1 (centres undefined) | n
Cc1ccc(F)cc1NC(=O)c1c(O)c2cccnc2n(Cc2ccccc2)c1=O | n
CCC1COC2(CCCN(Cc3csnn3)C2)C1 (centres undefined) | n
Cc1nc(C(F)(F)F)nc(N2CCC3(CCN(C)C3)CC2)c1C | n
CCN1CCOCC2(CCCN(c3ncc(C)cn3)C2)C1 (centres undefined) | n
SMILES | Tg IFNy HTS
O=C(c1ccc(Cl)cc1)C1CCCN(CCS(=O)(=O)c2ccccc2)C1 (centres undefined) | n
Cc1cccc(C)c1NC(=O)c1cc2cccnc2n(Cc2ccc(F)cc2)c1=O | n
CCn1c(C)cc(C)c(C(=O)N2CCCC3(CCNC3)C2)c1=O (centres undefined) | n
C[C@]12[C@H](O)CC3C(CC[C@@H]4C[C@@H](O)CC[C@]34C)[C@@]1(O)CC[C@@H]2C1=CC(=O)OC1 (some centres undefined) | -79
O=C1OC2(CCN(Cc3cc4n(n3)CCNC4)CC2)c2ccccc21 | n
CCCCc1ccc(NC(=O)c2cc3cccnc3n(Cc3ccccc3F)c2=O)cc1 | n
CN(C)CCN1CCO[C@@H]2CN(Cc3ccccn3)C[C@@H]21 | n
Cc1ccccc1CNC(=O)c1c(O)c2cccnc2n(Cc2ccccc2)c1=O | -119
CC1Cc2cc(C(O)CN3CC=C(c4ccc(Cl)cc4)CC3)ccc2N1S(C)(=O)=O (centres undefined) | n
C=CCOCc1cncc2c1CCN(Cc1csc(C)n1)C2 | n
CN(C)CC#Cc1ccc([C@@H]2[C@@H](CO)N3CCCCN(C(=O)Cc4ccccn4)C[C@H]23)cc1 | n
C[C@@H]1O[C@@H](O[C@@H]2C=C3CCC4C(CC[C@]5(C)[C@@H](c6ccc(=O)oc6)CC[C@]45O)[C@@]3(C)CC2)C(O)C(O)[C@H]1O (some centres undefined) | -80
O=C(Nc1ccc(F)cc1)c1c(O)c2cccnc2n(Cc2ccccc2)c1=O | n
CS(=O)(=O)N1CC[C@@H]2OCCN(Cc3cccnc3)[C@@H]2C1 | n
CC1OC(OC2CC(O)C3(CO)C4C(O)CC5(C)C(C6=CC(=O)OC6)CCC5(O)C4CCC3(O)C2)C(O)C(O)C1O (centres undefined) | -81
CC(=O)[C@H]1CC[C@H]2[C@@H]3CC[C@H]4C[C@H](O)CC[C@]4(C)[C@H]3C(=O)C[C@]12C | n
C[C@]12CC[C@H]3[C@@H](CC[C@]4(O)C[C@@H](O)CC[C@]34C=O)[C@@]1(O)CC[C@@H]2C1=CC(=O)OC1 | n
C[C@]12CC[C@H](O)C[C@H]1CC[C@@H]1[C@@H]2C[C@@H](O)[C@]2(C)[C@@H](C3=CC(=O)OC3)CC[C@]12O | -87
O=C(Nc1cccc(Cl)c1)OC1CN2CCC1CC2 (centres undefined) | -78
c1ccc(CO[C@@H]2CC[C@@H]3[C@@H]2OCCN3Cc2ccsc2)nc1 | n
O=C(Nc1ccc(Cl)cc1)c1cc2cccnc2n(Cc2ccc(F)cc2)c1=O | n
Cc1cccc(CN2C[C@H]3OCCN(C)[C@H]3C2)n1 | n
CSc1ccccc1C(=O)C1CCCN(Cc2ccc(C)s2)C1 (centres undefined) | n
CN1C[C@H]2COC[C@H](CC(=O)NCCc3ccncc3)[C@H]2C1 | n
CN(CCc1ccccn1)C(=O)C1CC2(CCNCC2)CN1 (centres undefined) | n
SMILES | Tg IFNy HTS
O=C(NCc1cccnc1)[C@@]12COC[C@@H]1CN(Cc1cccs1)C2 | n
COC(=O)c1ccc(NC(=O)c2cc3cccnc3n(Cc3ccc(Cl)cc3)c2=O)cc1 | n
O=C(Nc1ccc2c(c1)OCO2)c1cc2cccnc2n(Cc2ccc(F)cc2)c1=O | n
COc1ccc(CNCCc2ccc(F)cc2)cc1OC | n
C[C@]12CC[C@H](O)C[C@H]1CC[C@@H]1[C@@H]2CC[C@]2(C)[C@@](O)(c3ccoc3)CC[C@]12O | n
O=C(NCCc1ccccc1)c1cc2cccnc2n(Cc2ccc(F)cc2)c1=O | n
CC(NC(=O)c1c(O)c2cccnc2n(Cc2ccccc2)c1=O)c1ccc(F)cc1 (centres undefined) | -113
CC(NC(=O)c1cc2cccnc2n(Cc2ccccc2F)c1=O)c1ccccc1 (centres undefined) | n
CC1(C)C(=O)[C@@H]2O[C@@H]2[C@@]2(C)C1C[C@@H](O)[C@]1(C)C2CC[C@@]2(C)[C@H](c3ccoc3)OC(=O)C3OC321 (some centres undefined) | n
O=C1c2ccccc2C(=O)N1c1ccc2c(C(F)(F)F)cc(=O)oc2c1 | n
COc1ccccc1/C=C/CN(C)C(C)Cc1cc(C)ccn1 (centres undefined) | n
C=CCNC(=O)c1cc2cccnc2n(Cc2ccccc2F)c1=O | n
CN(C)CCN(Cc1ccc(F)cc1)C(=O)Cc1csc(-c2cccnc2)n1 | n
O=C(O)CN1C2CCC1CN(Cc1cccs1)C2 | n
COc1ccc2c(c1)C1(CCN(C(=O)C3(c4ccccc4)CCCC3)CC1)CC2CC(=O)O (centres undefined) | n
c1cncc(CN2CCCC23CCN(Cc2ccoc2)CC3)c1 | n
CN(C)CCCNC(=O)c1cc2cccnc2n(Cc2ccc(F)cc2)c1=O | n
C[C@]12CC[C@H]3[C@@H](CCC4=CC(=O)CC[C@@H]43)[C@@H]1CC[C@@H]2O | -76
C[C@@H]1O[C@@H](O[C@H]2C[C@@H](O)[C@]3(CO)[C@H]4[C@H](O)C[C@]5(C)[C@@H](C6COC(=O)C6)CC[C@]5(O)[C@@H]4CC[C@]3(O)C2)[C@H](O)[C@H](O)[C@H]1O (some centres undefined) | -99
CCCCCCC(C)(C)c1ccc(C2CC(O)CCC2CCCO)c(O)c1 (centres undefined) | -79
c1cnc2c(C3CCNCC3)[nH]nc2n1 | n
CCN1C[C@H]2[C@H](OC)CCN(C(=O)Cc3ccc(OC)cc3)[C@H]2C1 | n
C[C@H]1CCCC(=O)CCC/C=C/c2cc(O)cc(O)c2C(=O)O1 | n
